The results in this text go back to PubChem BioAssay AID2253 (Southern Research Specialized Biocontainment Screening …, 2010).

The whole screen tested about 2,200 compounds, of which about 1,300 (59%) were called active. No rule for the calls is given here. The set was probably picked from earlier hits. A selection follows. Entries with a potency or affinity are not part of this list.

This assay is described as follows: human monocytic cell viability reduction – S. typhimurium screen hits, cytotoxicity control for Salmonella PhoP regulon inhibitors, dose response (AID 2253). The conditions noted are these: THP-1 viability, CellTiter-Glo luminescence, 72 h; series mostly up to 50 µM. For orientation: ATP-based viability assays read luminescence as a measure of living cells.
Consider `CCCc1cc(=O)oc2cc(OCC(=O)N3CCc4ccccc43)ccc12`, for which the outcome was inactive.

As for `CCn1c(SCc2ccc(F)cc2)nc2ccccc2c1=O`, the result was inactive.

For `COc1cccc(-n2c(N)c(C(=O)Nc3c(C)n(C)n(-c4ccccc4)c3=O)c3nc4ccccc4nc32)c1`, the compound was classed as inactive.

Take `COc1cc(Cc2cc(N)nc(N)n2)cc(OC)c1OC`: the outcome was inactive.

On to `Cn1c(N)c(C(=O)COC(=O)C2CCCCC2)c(=O)n(C)c1=O`, for which the result was inactive.

Consider `CCC(OC(=O)C(NC(=O)c1ccccc1)c1ccccc1)C(=O)Nc1cc(C)on1` (stereo not given), for which the outcome was inactive.

Take `O=C(NCCc1ccc(Cl)cc1)/C(=C/c1cccnc1)NC(=O)c1ccccc1`: the call was inactive.

In the case of `O=C(N/N=C/c1coc2ccc(Cl)cc2c1=O)c1cc(O)cc(O)c1`, the call was inactive.

With `Cc1occc1C(=O)n1cnc2ccccc21`, the result was inactive.

`O=c1[nH]c2ccccc2n1C1=CCCC1`: the compound was classed as inactive.

For `Cc1ccc2c(c1)cc(CN(Cc1ccc3c(c1)OCO3)C(=O)c1cnccn1)c1nnnn12`, the outcome was inactive.

As to `COC(=O)c1sccc1N/N=C(\C)c1ccc(F)c(Cl)c1`, the outcome was inactive.

As for `CCOc1ccc(CSC(CC(=O)O)C(=O)O)cc1` (stereo not given), the call was inactive.

Take `CC(=O)N1C(=O)C2(C(C#N)=C(N)Oc3c2c(C)nn3-c2ccccc2)c2ccccc21` (stereo not given): the compound was called inactive.

With `O=C(NCc1ccc2c(c1)OCO2)c1ccc(-n2cnnn2)cc1`, the call was inactive.

As for `Cc1cc(C)cc(NC(=O)CSc2nc3c(c(=O)[nH]2)CN(Cc2ccc(F)cc2)CC3)c1`, the compound was classed as inactive.

`Cn1cc(C(CC(=O)O)C(=O)O)c2ccccc21` (stereo not given): the compound was classed as inactive.

For `c1ccc(OCCCN2CCCC2)cc1`, the call was inactive.

For the compound `CCOc1ccccc1OCC(=O)Nc1ccc(S(=O)(=O)Nc2nc(C)cc(C)n2)cc1`, the outcome was inactive.

In the case of `COCCNC(=O)c1ccccc1NS(=O)(=O)c1ccc(Br)s1`, the call was inactive.

`Cc1[nH]n(-c2ccccc2)c(=O)c1-c1ccc(Cl)cc1`: the compound was classed as inactive.

Consider `Cc1nn(-c2ccccc2)c(C)c1C(=O)OC/C(O)=C(\C#N)c1nc2ccccc2[nH]1`, for which the compound was classed as inactive.

Consider `C/C(=C\C(=O)OCCCCCCCCC(=O)O)C[C@@H]1OC[C@H](C[C@@H]2O[C@H]2[C@@H](C)[C@H](C)O)[C@@H](O)[C@H]1O`, for which the outcome was inactive.

On to `O=C1C2C3c4ccccc4C(c4ccccc43)C2C(=O)N1c1cccc2cccnc12` (stereo not given), for which the compound was called inactive.

In the case of `Brc1ccc2cccnc2c1`, the compound was called inactive.

Regarding `CCc1cc2c(NCCC(=O)O)nc(C)nc2s1`, the result was inactive.

Consider `c1ccc(Oc2cc(-c3ccccc3)ncn2)cc1`, for which the call was inactive.

For the compound `Cc1cc(=O)[nH]c(N/N=C/c2c[nH]c3ccccc23)n1`, the compound was called inactive.

Regarding `COc1ccc(-c2cc(C(=O)O)[nH]n2)cc1OC`, the outcome was inactive.

`CCOc1ccc(S(=O)(=O)Nc2ccc(C(=O)N/N=C/c3c(C)nn(-c4ccccc4)c3N3CCCC3)cc2)cc1`: the outcome was inactive.

For `Fc1ccc(-c2n[nH]c(=S)n2/N=C/c2c[nH]c3ccccc23)cc1`, the result was inactive.

In the case of `Cn1cccc1C(=O)OCc1csc(-c2ccccc2)n1`, the call was inactive.

Turning to `N#CC1(C#N)COC23CCCCC2C1(C#N)C(=N)O3` (stereo not given), the compound was classed as inactive.

As to `O=C(NC(CO)Cc1ccc([N+](=O)[O-])cc1)C(Cl)Cl` (stereo not given), the outcome was inactive.

Regarding `Cc1nc(C(=O)Nc2ccc(Cl)cc2)nn1-c1ccc([N+](=O)[O-])cc1`, the compound was classed as inactive.

On to `CCOC(=O)C1(S(=O)(=O)c2ccccc2)CCN(Cc2ccc(Cl)cc2)CC1`, for which the result was inactive.

Turning to `Cc1ccc(NC(=O)C2CC(=O)NC(N3CCCCC3)=N2)cc1Cl` (stereo not given), the outcome was inactive.

On to `CCN(CC)C(=O)CP(=O)(c1ccccc1)c1ccccc1`, for which the outcome was inactive.

As for `CCn1c2ccccc2c2cc(NC(=O)C(C)Oc3ccccc3)ccc21` (stereo not given), the compound was classed as inactive.

On to `O=C(CCNS(=O)(=O)c1cccc2nsnc12)NCc1cccs1`, for which the compound was classed as inactive.

On to `O=C(OCC1COc2ccccc2O1)c1ccccc1F` (stereo not given), for which the outcome was inactive.

For the compound `CCC1C2CN(C(C)=O)CC=C2C(C#N)=C(N)C1(C#N)C#N` (stereo not given), the outcome was inactive.

As to `O=C(CCCN1C(=O)CCC1=O)Nc1ccc2c(c1)OCCO2`, the call was inactive.

`CCCNC(=O)CSc1nnc(C)s1`: the result was inactive.

`CC(=O)Nc1cccc(OC(=O)c2ccoc2C)c1`: the outcome was inactive.

For the compound `CO/N=C(/C(=O)N[C@@H]1C(=O)N2C(C(=O)O)=CCS[C@H]12)c1cnc(N)s1`, the result was inactive.

Regarding `COc1ccc(-c2ccccc2)cc1NCc1ccccc1C`, the compound was called inactive.

Consider `CCOC(=O)Cc1ccc2sc(-c3ccccc3)nc2c1`, for which the compound was called inactive.

Take `CC(C)NC(=O)CSc1nc(N)c(NC(=O)c2ccccc2F)c(=O)[nH]1`: the compound was called inactive.

On to `COC(=O)Cc1c(C)nc2nc(NCc3ccc(Cl)cc3)[nH]n2c1=O`, for which the compound was called inactive.

Regarding `CN1c2ccccc2C(O)=C(C(=O)Nc2ccccc2)S1(=O)=O`, the compound was classed as inactive.

Regarding `O=C(O)CCCCCN1C(=O)c2ccc(C(=O)O)cc2C1=O`, the compound was classed as inactive.

Take `CC(=O)N1N=C(c2ccco2)CC1c1ccc(Br)cc1` (stereo not given): the call was inactive.

`CCOC(=O)CN(C)Cc1c[nH]c2ccccc12`: the call was inactive.

Turning to `O=C(c1ccccc1S(=O)(=O)NCc1ccccc1)N1CCCC1`, the result was inactive.

With `CN(C)CCOC(=O)Cc1ccc(Cl)cc1`, the call was inactive.

On to `O=C(c1cccnc1Nc1ccc2c(c1)CCC2)N1CCOCC1`, for which the compound was classed as inactive.

Take `O=C(NCc1ccco1)c1ccc(Br)s1`: the compound was called inactive.

On to `Cn1c(=O)n(CC(=O)Nc2ccccc2)c2ccccc21`, for which the result was inactive.

`O=C(/C=C/c1ccccc1)N/C(=C/c1ccccc1)C(=O)N1CCOCC1`: the outcome was inactive.

`CN(C)c1ccnc(-n2cccc2/C=N/OCc2ccccc2)c1C#N`: the outcome was inactive.

Turning to `COC(=O)c1sc2nc(CSc3nc4ccc(C)cc4[nH]3)[nH]c(=O)c2c1C`, the compound was called inactive.

As to `CCc1cccc2c(C#N)cn(CC(=O)NCCOC)c12`, the compound was called inactive.

For `CN1CCN(c2c(F)cc3c(=O)c(C(=O)O)cn4c3c2SCC4)CC1`, the call was inactive.

For `S=c1nc(-c2ccccc2)oc2c1CCCC2`, the compound was called inactive.

On to `COc1ccc(-c2ccc(C#N)c(SCC(=O)NCCc3ccccc3)n2)cc1OC`, for which the outcome was inactive.

Take `CCC(CC)C(=O)NCCc1ccc(OC)cc1`: the call was inactive.

As for `CCOC(=O)c1ccc2c(c1)C(=O)N(C1CCCCC1)C2=O`, the call was inactive.

With `N#CC1=C(S)N(c2ccccc2)C(c2ccc(-c3ccccc3Cl)o2)NC1=O` (stereo not given), the compound was classed as inactive.

On to `O=c1c2ccccc2nnn1Cc1ccccn1`, for which the call was inactive.

As for `CCOC(=O)N1CCN(C(=O)c2cn(CC(C)C)c(=O)c3c2c2ccccc2n3C)CC1`, the outcome was inactive.

Regarding `N#CCOC(=O)c1sccc1-n1cccc1`, the compound was classed as inactive.

As to `Cc1cc(C)c(C#N)c(SCc2cn3ccccc3n2)n1`, the outcome was inactive.

Turning to `CCN(CC)c1nc2n(c(=O)n1)CCO2`, the compound was classed as inactive.

As to `COC(=O)Cc1c(O)ccn(Cc2ccc(F)cc2)c1=O`, the compound was classed as inactive.

On to `CC1CCN(C(c2cc3cc4c(cc3[nH]c2=O)OCO4)c2nnnn2CC2CCCO2)CC1` (stereo not given), for which the call was inactive.

For `CCOC(=O)C1CCCN(C(=O)Cc2ccc(Cl)cc2)C1` (stereo not given), the result was inactive.

On to `COCC(=O)N=Nc1c(O)[nH]c2ccccc12`, for which the compound was classed as inactive.

Regarding `Cc1ccc(N(CC(=O)N/N=C/c2ccco2)S(=O)(=O)c2ccccc2)cc1`, the compound was called inactive.

For the compound `C=CCn1c(C)cc(C(=O)CSc2nc(N)cc(N)n2)c1C`, the compound was classed as inactive.

Take `O=C(O)CC(NC(=S)NCc1ccccc1)C(=O)O` (stereo not given): the outcome was inactive.

As for `COc1c(/C=N/Nc2nc(N3CCCCC3)nc(N3CCCCC3)n2)cccc1[N+](=O)[O-]`, the outcome was inactive.

For `CCCCN(C(=O)NC(=O)Nc1nc2ccc(OC)cc2s1)S(C)(=O)=O`, the call was inactive.

Consider `CCOc1ccc(NC(=O)CCC(=O)n2nc(C)cc2C)cc1`, for which the result was inactive.

On to `CCOc1ccc(Nc2nc(NCCN3CCOCC3)nc(OC)n2)cc1`, for which the outcome was inactive.

In the case of `CNc1nc(Sc2ccccc2)cc(C(F)(F)F)n1`, the result was inactive.

Take `Cc1ccc(/C(O)=C2\C(=O)C(=O)N(CC(C)O)C2c2cccc(F)c2)cc1` (stereo not given): the outcome was inactive.

Take `NC(=O)CCc1c[nH]c2ccccc12`: the outcome was inactive.

With `CCOC(=O)CCCc1c[nH]c2ccccc12`, the outcome was inactive.

As to `CC1COc2c(N3CCN(C)CC3)c(F)cc3c(=O)c(C(=O)O)cn1c23` (stereo not given), the result was inactive.

For `CCOC(=O)c1c(/N=C/c2ccc(O)cc2O)sc2c1CCC2`, the result was inactive.

`Cn1ncc(N=Cc2ccccc2O)c1C(=O)Nc1ccccc1`: the compound was classed as inactive.

Regarding `CCCc1ccc(C(=O)CCC(=O)O)cc1`, the compound was classed as inactive.

Regarding `CCOC(=O)c1ccccc1C(=O)N1CCOCCOCCOCC1`, the compound was classed as inactive.

For `COc1ccccc1N1CCN(C(=O)CSc2nc3ccccc3o2)CC1`, the compound was classed as inactive.

With `COc1ccc(C2C(C#N)=C(N)OC3=C2C(=O)CCC3)cc1Cn1cc([N+](=O)[O-])cn1` (stereo not given), the outcome was inactive.

Regarding `CCOC(=O)c1[nH]c2ccccc2c1NC(=O)C(C)(C)C`, the outcome was inactive.

As to `Cc1ccc2nc(SCC(=O)c3c(C)[nH]c4ccccc34)[nH]c2c1`, the outcome was inactive.

With `CNC(=O)CSc1nnc(-c2cccnc2)n1CCc1ccccc1`, the call was inactive.

On to `CCCCC1CCC(C(=O)Nc2ccccc2)CC1` (stereo not given), for which the call was inactive.

As to `Cn1cnnc1SCC(=O)Nc1cccc(C(=O)O)c1`, the compound was classed as inactive.

For `Cc1cccc(NC(=O)c2ccc(Cn3cc(C(F)(F)F)ccc3=O)cc2)c1`, the compound was classed as inactive.

With `S=C(c1ccc2c(c1)OCO2)N1CCCC1`, the compound was called inactive.

Take `c1ccc(-c2ncnc3nc4n(c23)CCC4)cc1`: the compound was called inactive.

On to `Cc1c(Cl)cccc1NC(=O)CSc1ncnc2c1cnn2CCc1ccccc1`, for which the outcome was inactive.

For the compound `COC(=O)C1C(O)C(C)C(O)C(C)(O)/C=C\C=C(/C)C(=O)Nc2c(C)c(OC(C)=O)c3c(c2O)C(=O)C(C)=C2OCOC(=C23)/C(C)=C/C(C)(O)C(O)C(C)C1O` (stereo not given), the compound was called inactive.

`CCSc1nnc(NC(=O)Cc2cccc(OC)c2)s1`: the compound was classed as inactive.

As for `CNc1nnc(-c2cccc(N(C)C)c2)s1`, the call was inactive.

With `O=C(COc1ncnc2sccc12)N1CCN(S(=O)(=O)c2ccc(Cl)cc2)CC1`, the call was inactive.

Turning to `COc1cccc(OCC(O)CN2CCN(c3ccccn3)CC2)c1` (stereo not given), the call was inactive.

With `C=CCOc1ccccc1CNCCCN1CCOCC1`, the result was inactive.

For the compound `Cc1ccc(NC(=S)NCCc2ccccc2)c(C)c1`, the result was inactive.

`COc1ccc(OC)c(NC(=S)NCCCN2CCOCC2)c1`: the compound was classed as inactive.

As to `O=C(O)c1cc(NCc2ccc3c(c2)OCO3)ccc1N1CCOCC1`, the compound was classed as inactive.

For `c1ccc(Cn2nnc3c(NCc4ccc5c(c4)OCO5)nc(C4CC4)nc32)cc1`, the call was inactive.
